In PubChem BioAssay (NCI):
The panel holds about 83,000 compounds, 20% with a hit somewhere; the sample as a whole holds those more often.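 Results are percent growth after 48 hours of single-concentration exposure. 100 means growth as in untreated cells, lower positive values show inhibition; negative values down to -100 show cell death.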 The source made the active and inactive calls. Rule for the calls: active = growth percent below 10; inactive = the rest.

What was measured:
Assay in all cases: NCI-60 one-dose screen, 48 h (100 = growth as untreated, 0 = no growth, -100 = all killed)
Details in all cases: 10 µM unless noted
HT29 colon = test system: HT29 colon
SNB-75 CNS = test system: SNB-75 CNS
SNB-19 CNS = test system: SNB-19 CNS
U251 CNS = test system: U251 CNS
PC-3 prostate = test system: PC-3 prostate
UACC-62 melanoma = test system: UACC-62 melanoma
LOX IMVI melanoma = test system: LOX IMVI melanoma
SK-MEL-28 melanoma = test system: SK-MEL-28 melanoma
SK-MEL-2 melanoma = test system: SK-MEL-2 melanoma
EKVX NSCLC = test system: EKVX NSCLC
SN12C renal = test system: SN12C renal
UO-31 renal = test system: UO-31 renal
TK-10 renal = test system: TK-10 renal
ACHN renal = test system: ACHN renal
CAKI-1 renal = test system: CAKI-1 renal
A498 renal = test system: A498 renal
CCRF-CEM leukemia = test system: CCRF-CEM leukemia
MOLT-4 leukemia = test system: MOLT-4 leukemia
SK-MEL-5 melanoma = test system: SK-MEL-5 melanoma
SR leukemia = test system: SR leukemia

Measured: growth

NS(=O)(=O)c1ccc(NC2=C(Cl)C(=O)c3ccccc3C2=O)cc1
inactive: HT29 colon 105% | SNB-75 CNS 136% | SNB-19 CNS 101% | U251 CNS 97.5% | PC-3 prostate 70.1% | UACC-62 melanoma 96.2% | LOX IMVI melanoma 53.7% | SK-MEL-28 melanoma 124% | SK-MEL-2 melanoma 102% | EKVX NSCLC 107% | SN12C renal 87% | UO-31 renal 53.2% | TK-10 renal 164% | ACHN renal 78.3% | CAKI-1 renal 107% | A498 renal 163% | CCRF-CEM leukemia 85.7% | MOLT-4 leukemia 73.6%

O=C(/C(=C/c1ccc([N+](=O)[O-])cc1)c1ccccc1)c1ccccc1
inactive: HT29 colon 44.1% | SNB-75 CNS 70.6% | SNB-19 CNS 75.9% | U251 CNS 52.6% | PC-3 prostate 59.1% | SK-MEL-5 melanoma 43.6% | SK-MEL-28 melanoma 97.9% | SK-MEL-2 melanoma 24.9% | SN12C renal 35.1% | UO-31 renal 43.1% | ACHN renal 40.9% | CAKI-1 renal 48.6% | A498 renal 77%
active: LOX IMVI melanoma 5.01% | CCRF-CEM leukemia 0.582% | MOLT-4 leukemia -2.9% | SR leukemia 0.152%

Oc1ccccc1/C=N\Nc1ccccc1
active: UACC-62 melanoma -5.08%
inactive: HT29 colon 95.9% | SNB-75 CNS 71.9% | SNB-19 CNS 86% | U251 CNS 75.9% | PC-3 prostate 36.3% | LOX IMVI melanoma 53% | SK-MEL-28 melanoma 102% | SK-MEL-2 melanoma 92.1% | EKVX NSCLC 72.8% | SN12C renal 44.9% | UO-31 renal 15.5% | TK-10 renal 110% | ACHN renal 27.2% | CAKI-1 renal 10.8% | A498 renal 82.5% | CCRF-CEM leukemia 17.8% | MOLT-4 leukemia 35.3%

CCC[C@H](N[C@@H](C)C(=O)N1[C@H](C(=O)O)C[C@@H]2CCCC[C@@H]21)C(=O)OCC
inactive: HT29 colon 100% | SNB-75 CNS 112% | SNB-19 CNS 104% | U251 CNS 93.6% | PC-3 prostate 91.8% | UACC-62 melanoma 104% | LOX IMVI melanoma 89.8% | SK-MEL-28 melanoma 123% | SK-MEL-2 melanoma 112% | EKVX NSCLC 111% | SN12C renal 101% | UO-31 renal 77.4% | ACHN renal 90.8% | CAKI-1 renal 102% | A498 renal 98.9% | CCRF-CEM leukemia 105% | MOLT-4 leukemia 115%

Nc1c2ccccc2nc2ccccc12 (tested in a mixture with another compound)
active: HT29 colon 0.0152% | UACC-62 melanoma 5.82% | LOX IMVI melanoma 4.92% | ACHN renal 8.26% | A498 renal 0.179%
inactive: SNB-75 CNS 31.9% | SNB-19 CNS 29.4% | U251 CNS 13.7% | PC-3 prostate 17% | SK-MEL-28 melanoma 36.2% | SN12C renal 20.1% | UO-31 renal 14.9% | TK-10 renal 15.5% | CAKI-1 renal 20.2% | CCRF-CEM leukemia 26.2% | MOLT-4 leukemia 15.4%

COc1cc(/C=C2\COc3ccc(O)cc3C2=O)cc(OC)c1
inactive: HT29 colon 12% | SNB-75 CNS 87% | SNB-19 CNS 50.5% | U251 CNS 30.1% | PC-3 prostate 53.8% | UACC-62 melanoma 62.6% | SK-MEL-28 melanoma 94.4% | SK-MEL-2 melanoma 101% | EKVX NSCLC 94.8% | SN12C renal 21.7% | UO-31 renal 63.1% | TK-10 renal 93.6% | ACHN renal 48.9% | CAKI-1 renal 68.4% | A498 renal 101% | MOLT-4 leukemia 31.3%
active: LOX IMVI melanoma -65.5% | CCRF-CEM leukemia -0.953% | SR leukemia 3.36%

O=[N+]([O-])c1ccc(Oc2cccc(C(F)(F)F)c2)c([N+](=O)[O-])c1
inactive: SNB-75 CNS 92.2% | SNB-19 CNS 74.5% | U251 CNS 18.3% | PC-3 prostate 88.9% | UACC-62 melanoma 34.1% | SK-MEL-28 melanoma 104% | SK-MEL-2 melanoma 11.7% | EKVX NSCLC 111% | SN12C renal 28.2% | UO-31 renal 28.6% | TK-10 renal 11.2% | ACHN renal 42% | CAKI-1 renal 20.2% | A498 renal 97.8% | CCRF-CEM leukemia 14.7% | MOLT-4 leukemia 17.1%
active: HT29 colon -4.93% | LOX IMVI melanoma 8.07% | SR leukemia 5.65%

CCCCCCCCCCC[C@@H](C[C@H]1OC(=O)[C@H]1CCCCCC)OC(=O)[C@@H](CC(C)C)NC=O
inactive: HT29 colon 38.4% | SNB-75 CNS 82.4% | SNB-19 CNS 55.6% | U251 CNS 63% | PC-3 prostate 50.4% | UACC-62 melanoma 77.3% | LOX IMVI melanoma 14.1% | SK-MEL-28 melanoma 111% | EKVX NSCLC 95.6% | SN12C renal 43.9% | UO-31 renal 19% | TK-10 renal 94.7% | ACHN renal 62.7% | CAKI-1 renal 54.7% | A498 renal 84.5% | CCRF-CEM leukemia 27.6% | MOLT-4 leukemia 13.1%

CCOc1cccc(C2CC(=O)Nc3cc4c(cc32)OCO4)c1 (stereo not drawn)
inactive: HT29 colon 89.1% | SNB-75 CNS 104% | SNB-19 CNS 100% | U251 CNS 85.1% | PC-3 prostate 81.7% | UACC-62 melanoma 90.9% | LOX IMVI melanoma 93.8% | SK-MEL-28 melanoma 99.9% | SK-MEL-2 melanoma 83.1% | EKVX NSCLC 83.8% | SN12C renal 104% | UO-31 renal 68.6% | TK-10 renal 86.2% | ACHN renal 89.7% | CAKI-1 renal 64% | A498 renal 66.5% | CCRF-CEM leukemia 72.7% | MOLT-4 leukemia 78.2% | SR leukemia 57.5%

CC[C@H](C)C(=O)O[C@H]1C[C@@H](C)C=C2C=C[C@H](C)[C@H](CC[C@@H]3C[C@@H](O)CC(=O)O3)[C@H]21
active: A498 renal -27.9%
inactive: HT29 colon 95.4% | SNB-75 CNS 58.3% | SNB-19 CNS 64.9% | U251 CNS 25.2% | PC-3 prostate 33.9% | UACC-62 melanoma 23.7% | LOX IMVI melanoma 25.1% | SK-MEL-28 melanoma 90.6% | SK-MEL-2 melanoma 36.8% | EKVX NSCLC 62.4% | SN12C renal 42.5% | UO-31 renal 74.7% | TK-10 renal 104% | ACHN renal 32.9% | CAKI-1 renal 20.7% | CCRF-CEM leukemia 72.9% | MOLT-4 leukemia 90.8%
